Source: PubChem BioAssay
The list is not random: actives were taken first. Their share in the collection is about 5.1%.
MPTP inh: mitochondrial permeability transition pore inhibitors, primary screen, biochemical, isolated mouse mitochondria, absorbance; Ca2+ swelling absorbance, 30 min; inhibition, % at 10 µM; 360,000 tested, 1.4% active;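 active = inhibition of 50% or more, scaled per plate between neutral and stimulator controls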;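 note: 0% = DMSO wells given calcium and 100% = 1 mM EGTA wells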
CRFR2-BP antag: antagonists of CRF-BP/CRF-R2 complex, primary screen, cell-based, HEK293, calcium dye fluorescence, uHTS; CRF-induced calcium fluorescence; inhibition, % at 11.8 µM; 350,000 tested, 0.59% active; AID 588475, 2011;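 active = inhibition of the ligand-induced calcium signal above about 50% at the single tested concentration, limit read from the data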
CRFR2-BP ag: agonists of CRF-BP/CRF-R2 complex, primary screen, cell-based, HEK293, calcium dye fluorescence, uHTS. calcium dye fluorescence (FLIPR); percent of saturating CRF peptide response. activation, % at 13.2 µM. AID 588473, 2011. 350,000 tested, 0.46% active;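 active = activation of at least 50%, plus an integration ratio under a set limit after plate pattern correction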;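 note: plate controls were neutral control wells without compound for no effect and CRF at EC100 for full effect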
TMEM16A inh: TMEM16A chloride channel inhibitors, primary screen, cell-based, HTS. HEK293 TMEM16A/YFP iodide influx fluorescence, ionomycin. 310,000 tested, 1.2% active. normalized B-score (activity score, 25-100; higher = stronger inhibition) at 10 µM. AID 588511, 2011. Anoctamin-1 (Mus musculus), Q8BHY3;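 active = ratio plate-corrected score three or more library SD toward inhibition, starting fluorescence score within five deviations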;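 note: score derived from kinetic fluorescence span divided by baseline fluorescence per well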
GRIN3A LBD mod: binders of NR3A ligand-binding domain, primary screen, biophysical, differential scanning fluorimetry, uHTS. NR3A LBD differential scanning fluorimetry, Tm shift; 0% = protein alone, 100% = glycine-bound protein. Tm shift relative to glycine control, % at 25 µM. 340,000 tested, 2.5% active. AID 1259313, 2017;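 active = melting temperature shift of at least 10% of the positive control shift, at one fixed dose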
ANO1 activ: TMEM16A chloride channel activators or potentiators, primary screen, cell-based, HTS. Anoctamin-1 (Mus musculus), Q8BHY3. HEK293 TMEM16A/YFP-H148Q/I152L, iodide quench fluorescence; stronger effect = lower value. B-score at 10 µM. 340,000 tested, 0.3% active. AID 623877, 2012;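 active = fluorescence-ratio B-score plate-corrected deviation score at least 3 library SD below zero, with starting fluorescence score within 5 deviations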;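 note: channel opened by trigger with iodide after compound preincubation; score built on the fluorescence ratio of max minus min over baseline; more negative score means more quench and so TMEM16A activation or potentiation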
TMEM16A reconf: TMEM16A chloride channel inhibitors, confirmation, cell-based, re-confirmation; shares compounds with TMEM16A inh; HEK293 TMEM16A/YFP-H148Q, iodide quench fluorescence; ionomycin added to raise cell calcium; inhibition, % at 10 µM; 2,300 tested, 39% active; AID 652189, 2013;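 active = mean duplicate percent inhibition, scaled so buffer wells are 0 and the reference blocker 100, over three buffer SD above buffer mean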
HEK293 Ca mobil: calcium mobilization in TMEM16A/YFP HEK293 cells, confirmation, counter-screen for TMEM16A inhibitor project. 2,300 tested, 2% active. AID 652231, 2013. calcium response (% of ionomycin), % at 10 µM. Fluo4 calcium mobilization. shares compounds with TMEM16A inh;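 active = duplicate-averaged calcium signal over 20% of the ionomycin maximum, relative to buffer baseline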;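 note: each well's signal is peak minus trough fluorescence divided by its pre-addition baseline; 0% = buffer wells and 100% = ionomycin wells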
YFP-HEK293 quench: iodide YFP quench changes in parental YFP-HEK293, counter-screen for TMEM16A inhibitor project, cell-based; shares compounds with TMEM16A inh; ionomycin; YFP ratio F(max-min)/F0 at 10 µM; 2,300 tested, under 10 active;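 active = yellow fluorescent protein signal ratio exceeding the buffer control mean by over 5 SD of those controls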;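 note: ratio is mean of duplicate wells from kinetic YFP trace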
ClC-1 rat inh: ClC-1 chloride channel inhibition, selectivity assay for TMEM16A inhibitor project, cell-based, voltage-dependent ClC-1. CHO ClC-1-YFP, iodide influx fluorescence quench; iodide control reads 0, buffer control 100. AID 652236, 2013. shares compounds with TMEM16A inh. 2,300 tested, under 10 active. ratio percent, % at 10 µM;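 active = duplicate-mean ratio percent above the mean of iodide-only control wells, which defines zero, plus 5 of their SD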;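 note: higher percent means stronger block of ClC-1 iodide influx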
Starred values were filed as active, the others as inactive; i = inactive; . = not tested or not shown.

SMILES | MPTP inh | CRFR2-BP antag | CRFR2-BP ag | TMEM16A inh | GRIN3A LBD mod | ANO1 activ | TMEM16A reconf | HEK293 Ca mobil | YFP-HEK293 quench | ClC-1 rat inh
Nc1ncnc2c1ncn2[C@@H]1O[C@H](CO)C[C@H]1O | -1.2 | -17.9 | 0.5 | 100* | -3.5 | i | i | i | -0.907 | -3.5
COc1cc(-c2cc(=O)c3c(O)cc(O)cc3o2)ccc1O | 1.2 | 5.6 | -0.6 | i | -1.1 | . | . | . | . | .
O=c1c(C/C=C/c2ccccc2)c(O)ccn1Cc1ccc(Cl)cc1Cl | 1.1 | 1.3 | 0.0 | 100* | -2.3 | i | i | i | -0.782 | -18.0
CC(=O)/C(C#N)=C1\NC(=O)C(Cc2cc(Cl)ccc2Cl)S1 (configuration not stated) | 40.0 | 23.4 | 1.6 | 100* | -2.1 | i | 45.5%* | i | -1.14 | -11.5
COc1ccc(CNCCC(c2ccc(OC)cc2)c2ccccc2OC)cc1 (configuration not stated) | 2.1 | 0.1 | -0.1 | i | -3.6 | i | . | . | . | .
COc1ccc(NC(=O)C[C@H]2C(=O)N(c3ccc(Br)cc3)C[C@@H]2C)cc1 | -0.9 | 0.9 | 0.7 | . | . | . | . | . | . | .
Cc1ccc(C(=O)NCCc2sc(C)nc2C)cc1 | -0.2 | 2.2 | -0.2 | i | 1.4 | i | . | . | . | .
COc1ccc(OC)c2sc(N(CCCN(C)C)C(=O)c3ccc(S(=O)(=O)N4CCc5ccccc5C4)cc3)nc12 | . | . | . | i | . | . | . | . | . | .
COC(=O)c1ccc(-c2noc(CN(C)Cc3ccncc3C)n2)cc1 | -3.4 | -11.4 | 1.4 | 25* | 3.5 | i | i | i | -0.966 | -4.0
Cc1ccc(-c2ccc(S(=O)(=O)N3CCN(C)CC3)cc2)cc1 | -0.7 | -15.3 | 0.0 | 100* | -1.3 | i | i | i | -0.847 | -10.0
CC(=O)OC1CC(C)N(C(=O)c2ccccc2)c2ccc(C)cc21 (configuration not stated) | -0.6 | 8.3 | -2.7 | 100* | -1.7 | i | i | i | -1.06 | -5.0
O=C(Nc1nnc(SCc2ccc(Cl)cc2)s1)c1cnccn1 | 1.0 | -9.8 | -3.3 | i | -2.2 | i | . | . | . | .
Cc1c(Cl)ccc2sc(N3CCN(C(=O)C4=COCCO4)CC3)nc12 | 0.9 | 0.0 | -0.3 | 25* | 1.7 | i | 43.5%* | i | -0.97 | -12.0
O=S(=O)(NC1CCCCC1Nc1ccc(Cl)cc1)c1ccccc1 (configuration not stated) | 25.7 | 3.5 | -5.2 | 25* | -8.8 | i | i | i | -1.1 | -9.5
CCOC(=O)C1C(=O)NC(SCC(N)=O)=C(C#N)C1c1ccccc1OCC (configuration not stated) | 3.2 | -4.7 | 3.8 | i | -0.9 | i | . | . | . | .
Cc1ccc2[nH]cc(S(=O)(=O)c3ccc(C)c(C)c3)c(=O)c2c1 | 1.1 | 2.2 | -1.7 | i | . | i | . | . | . | .
CN(C)C1(CNC(=O)C2CCN(S(=O)(=O)c3cc(Cl)ccc3Cl)CC2)CCCCC1 | 0.6 | 2.0 | 0.1 | i | -8.0 | i | . | . | . | .
Cc1ccc(S(=O)(=O)CC(=O)Nc2ncc([N+](=O)[O-])s2)cc1 | 0.3 | -8.4 | 21.5 | 25* | -0.7 | i | 38.5%* | i | -0.995 | -17.5
COCCN1CCN(C(=O)C2CCC(=O)N(CCc3ccccc3)C2)CC1 (configuration not stated) | -0.6 | 0.7 | 1.0 | i | -2.5 | i | . | . | . | .
CCCOC(=O)/C(C(N)=NCc1ccccc1)=C(\O)OCCC | 5.7 | -8.8 | 0.7 | 100* | -15.6 | i | i | i | -0.869 | -9.5
COc1ccc(-c2nc3ccc(Cl)cn3c2Cc2ccsc2)cc1OC | -1.5 | . | . | . | . | . | . | . | . | .
Cn1c(=O)c(=O)n(C)c2cc(S(=O)(=O)N3CCCCCC3)ccc21 | 1.1 | 20.5 | -0.7 | 25* | 1.0 | i | i | i | -1.11 | 7.0
CCc1nc2c(OCc3ccc(Cl)cc3Cl)cccn2c1N(C)C(=O)c1ccccc1F | -0.5 | . | . | . | . | . | . | . | . | .
COc1cccc(CN(C)C(=O)CC[C@H]2O[C@@H](n3ccc(=O)[nH]c3=O)[C@H](O)[C@@H]2O)c1 | -0.2 | . | . | . | . | . | . | . | . | .
COc1ccc(CC(=O)Nc2nc(-c3ccc(OC)c(OC)c3)cs2)cc1OC | 6.2 | 4.6 | 0.3 | 25* | -0.2 | i | 35.0%* | i | -0.912 | -2.0
COCC(=O)Nc1ccc(C)c(Cl)c1 | 0.7 | -1.9 | 0.8 | 100* | 0.7 | i | i | i | -1.01 | -4.5
COc1ccc(Cn2c(=O)sc3ccccc32)cc1 | -0.5 | 6.2 | -1.1 | i | 2.0 | i | . | . | . | .
Cc1cc(=O)n(C(C)c2ccccc2)n1C(C)c1ccccc1 (configuration not stated) | 0.0 | 25.9 | -3.5 | . | -1.4 | i | . | . | . | .
Cc1ccc(C)c(N2CCN(S(=O)(=O)c3ccc(-c4cc(C)no4)s3)CC2)c1 | 0.8 | -5.1 | 1.9 | i | -0.4 | i | . | . | . | .
